In ChEMBL document CHEMBL1961873, “Compounds: GSK PKIS; Assays: Nanosyn kinase panel” (2012) one finds inhibition data, which are given here for 7 compounds.

Structures are written as SMILES. Values joined by “and” are separate entries in the source; they are usually repeats but may differ in a detail not shown here. Equal entries are not always repeated.

Test [1] has as its target MAP/microtubule affinity-regulating kinase 3 (Homo sapiens) (UniProt P27448). To be noted: at 1 µM.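 Note: reported values are averaged percent inhibition of MARK3.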
For test [2], the target named is T1, MAP/microtubule affinity-regulating kinase 4 (Homo sapiens) (UniProt Q96L34).
T1 sequence (whole entry): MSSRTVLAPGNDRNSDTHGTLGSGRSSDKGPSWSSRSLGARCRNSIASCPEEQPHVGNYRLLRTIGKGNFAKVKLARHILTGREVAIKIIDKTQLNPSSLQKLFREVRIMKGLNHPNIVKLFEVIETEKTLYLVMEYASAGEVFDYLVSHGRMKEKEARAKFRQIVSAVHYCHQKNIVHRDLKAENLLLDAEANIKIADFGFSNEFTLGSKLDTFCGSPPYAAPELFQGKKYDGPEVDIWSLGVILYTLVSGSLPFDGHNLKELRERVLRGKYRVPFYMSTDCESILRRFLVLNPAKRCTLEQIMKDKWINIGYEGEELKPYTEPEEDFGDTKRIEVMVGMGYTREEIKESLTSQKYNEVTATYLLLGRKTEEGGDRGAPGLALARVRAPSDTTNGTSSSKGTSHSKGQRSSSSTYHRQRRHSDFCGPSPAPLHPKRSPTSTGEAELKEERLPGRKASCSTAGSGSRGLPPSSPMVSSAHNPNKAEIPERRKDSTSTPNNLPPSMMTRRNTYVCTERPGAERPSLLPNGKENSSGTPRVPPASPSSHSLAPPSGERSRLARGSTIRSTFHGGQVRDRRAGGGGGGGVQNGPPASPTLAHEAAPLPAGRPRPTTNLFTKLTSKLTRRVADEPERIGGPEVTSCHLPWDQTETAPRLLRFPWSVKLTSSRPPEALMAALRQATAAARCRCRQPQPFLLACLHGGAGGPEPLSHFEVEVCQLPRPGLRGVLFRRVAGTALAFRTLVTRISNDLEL
To be noted: at 0.1 µM.

Test [3] concerns the target T1, MAP/microtubule affinity-regulating kinase 4 (Homo sapiens). To be noted: at 1 µM.
Test [4] addresses Maternal embryonic leucine zipper kinase (Homo sapiens) (UniProt Q14680). The note with it: at 0.1 µM.
Test [5] shares this target. To be noted: at 1 µM.
In test [6] the target is MAP kinase-interacting serine/threonine-protein kinase 1 (Homo sapiens) (UniProt Q9BUB5). The note with it: at 0.1 µM.
For test [7] the target is unchanged. To be noted: at 1 µM.
The target in test [8] is MAP kinase-interacting serine/threonine-protein kinase 2 (Homo sapiens) (UniProt Q9HBH9). The note with it: at 0.1 µM.
For test [9] the target is unchanged. To be noted: at 1 µM.
In test [10] the target is Serine/threonine-protein kinase MARK2 (Homo sapiens) (UniProt Q7KZI7). To be noted: at 0.1 µM.
For test [11] the target is unchanged. The note with it: at 1 µM.
Test [12] concerns the target PAS domain-containing serine/threonine-protein kinase (Homo sapiens) (UniProt Q96RG2). To be noted: at 0.1 µM.
Test [13] has the same target. The note with it: at 1 µM.
Test [14] deals with Phosphorylase b kinase gamma catalytic chain, skeletal muscle/heart isoform (Homo sapiens) (UniProt Q16816). The note with it: at 0.1 µM.
The target is the same in test [15]. To be noted: at 1 µM.
Test [16] has as its target T2, Phosphorylase b kinase gamma catalytic chain, liver/testis isoform (Homo sapiens) (UniProt P15735).
T2 sequence (whole entry): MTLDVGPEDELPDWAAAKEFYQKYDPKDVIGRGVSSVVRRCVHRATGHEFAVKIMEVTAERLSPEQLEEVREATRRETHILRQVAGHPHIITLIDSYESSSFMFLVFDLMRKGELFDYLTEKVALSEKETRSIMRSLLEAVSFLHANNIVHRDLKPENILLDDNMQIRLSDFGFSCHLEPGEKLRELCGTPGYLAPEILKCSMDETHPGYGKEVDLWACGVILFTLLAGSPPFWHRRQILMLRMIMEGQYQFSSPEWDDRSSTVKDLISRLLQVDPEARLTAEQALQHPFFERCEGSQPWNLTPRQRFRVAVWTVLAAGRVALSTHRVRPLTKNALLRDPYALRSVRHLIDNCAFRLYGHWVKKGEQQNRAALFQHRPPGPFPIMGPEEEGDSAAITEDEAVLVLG
To be noted: at 0.1 µM.

The target in test [17] is T2, Phosphorylase b kinase gamma catalytic chain, liver/testis isoform (Homo sapiens). To be noted: at 1 µM.
Test [18] has as its target Serine/threonine-protein kinase pim-1 (Homo sapiens) (UniProt P11309). To be noted: at 0.1 µM.
Test [19] shares this target. The note with it: at 1 µM.
In test [20] the target is Serine/threonine-protein kinase pim-2 (Homo sapiens) (UniProt Q9P1W9). To be noted: at 0.1 µM.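 Note: reported value is the mean percent inhibition of PIM2, measured in the GSK PKIS kinase inhibitor set screen.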
Sequence of Serine/threonine-protein kinase pim-2 (Homo sapiens) (Q9P1W9 whole entry, looked up): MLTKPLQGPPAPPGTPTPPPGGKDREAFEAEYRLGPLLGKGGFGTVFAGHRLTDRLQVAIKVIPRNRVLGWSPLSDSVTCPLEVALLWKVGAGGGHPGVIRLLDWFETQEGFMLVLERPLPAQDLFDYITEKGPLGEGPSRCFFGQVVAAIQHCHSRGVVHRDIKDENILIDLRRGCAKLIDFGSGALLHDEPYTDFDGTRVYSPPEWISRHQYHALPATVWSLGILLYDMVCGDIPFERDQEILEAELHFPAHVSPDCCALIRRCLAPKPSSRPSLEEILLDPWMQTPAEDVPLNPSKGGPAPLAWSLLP

Sequence of Serine/threonine-protein kinase pim-1 (Homo sapiens) (P11309 whole entry, looked up): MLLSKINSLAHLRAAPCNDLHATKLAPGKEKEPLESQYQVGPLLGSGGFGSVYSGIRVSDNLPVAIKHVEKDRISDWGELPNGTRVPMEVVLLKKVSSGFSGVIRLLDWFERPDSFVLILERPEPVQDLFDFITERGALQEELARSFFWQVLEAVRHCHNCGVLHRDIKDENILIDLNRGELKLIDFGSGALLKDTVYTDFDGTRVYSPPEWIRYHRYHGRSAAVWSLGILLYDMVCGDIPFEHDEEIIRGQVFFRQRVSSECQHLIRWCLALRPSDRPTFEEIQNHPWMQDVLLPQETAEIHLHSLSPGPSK
Sequence of MAP kinase-interacting serine/threonine-protein kinase 1 (Homo sapiens) (Q9BUB5 whole entry, looked up): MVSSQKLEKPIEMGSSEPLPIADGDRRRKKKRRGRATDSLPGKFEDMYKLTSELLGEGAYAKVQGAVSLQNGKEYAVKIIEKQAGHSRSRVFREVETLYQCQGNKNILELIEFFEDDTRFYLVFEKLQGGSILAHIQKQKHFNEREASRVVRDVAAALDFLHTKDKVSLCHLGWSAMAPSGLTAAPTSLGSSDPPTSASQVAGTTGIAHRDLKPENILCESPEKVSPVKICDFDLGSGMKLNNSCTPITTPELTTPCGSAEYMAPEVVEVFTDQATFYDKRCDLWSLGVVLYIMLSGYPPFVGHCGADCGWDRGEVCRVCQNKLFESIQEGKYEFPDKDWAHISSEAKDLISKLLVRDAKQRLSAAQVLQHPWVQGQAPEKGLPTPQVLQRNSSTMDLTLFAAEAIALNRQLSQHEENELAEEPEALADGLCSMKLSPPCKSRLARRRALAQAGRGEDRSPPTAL
Sequence of PAS domain-containing serine/threonine-protein kinase (Homo sapiens) (Q96RG2 whole entry, the tested form may be a part): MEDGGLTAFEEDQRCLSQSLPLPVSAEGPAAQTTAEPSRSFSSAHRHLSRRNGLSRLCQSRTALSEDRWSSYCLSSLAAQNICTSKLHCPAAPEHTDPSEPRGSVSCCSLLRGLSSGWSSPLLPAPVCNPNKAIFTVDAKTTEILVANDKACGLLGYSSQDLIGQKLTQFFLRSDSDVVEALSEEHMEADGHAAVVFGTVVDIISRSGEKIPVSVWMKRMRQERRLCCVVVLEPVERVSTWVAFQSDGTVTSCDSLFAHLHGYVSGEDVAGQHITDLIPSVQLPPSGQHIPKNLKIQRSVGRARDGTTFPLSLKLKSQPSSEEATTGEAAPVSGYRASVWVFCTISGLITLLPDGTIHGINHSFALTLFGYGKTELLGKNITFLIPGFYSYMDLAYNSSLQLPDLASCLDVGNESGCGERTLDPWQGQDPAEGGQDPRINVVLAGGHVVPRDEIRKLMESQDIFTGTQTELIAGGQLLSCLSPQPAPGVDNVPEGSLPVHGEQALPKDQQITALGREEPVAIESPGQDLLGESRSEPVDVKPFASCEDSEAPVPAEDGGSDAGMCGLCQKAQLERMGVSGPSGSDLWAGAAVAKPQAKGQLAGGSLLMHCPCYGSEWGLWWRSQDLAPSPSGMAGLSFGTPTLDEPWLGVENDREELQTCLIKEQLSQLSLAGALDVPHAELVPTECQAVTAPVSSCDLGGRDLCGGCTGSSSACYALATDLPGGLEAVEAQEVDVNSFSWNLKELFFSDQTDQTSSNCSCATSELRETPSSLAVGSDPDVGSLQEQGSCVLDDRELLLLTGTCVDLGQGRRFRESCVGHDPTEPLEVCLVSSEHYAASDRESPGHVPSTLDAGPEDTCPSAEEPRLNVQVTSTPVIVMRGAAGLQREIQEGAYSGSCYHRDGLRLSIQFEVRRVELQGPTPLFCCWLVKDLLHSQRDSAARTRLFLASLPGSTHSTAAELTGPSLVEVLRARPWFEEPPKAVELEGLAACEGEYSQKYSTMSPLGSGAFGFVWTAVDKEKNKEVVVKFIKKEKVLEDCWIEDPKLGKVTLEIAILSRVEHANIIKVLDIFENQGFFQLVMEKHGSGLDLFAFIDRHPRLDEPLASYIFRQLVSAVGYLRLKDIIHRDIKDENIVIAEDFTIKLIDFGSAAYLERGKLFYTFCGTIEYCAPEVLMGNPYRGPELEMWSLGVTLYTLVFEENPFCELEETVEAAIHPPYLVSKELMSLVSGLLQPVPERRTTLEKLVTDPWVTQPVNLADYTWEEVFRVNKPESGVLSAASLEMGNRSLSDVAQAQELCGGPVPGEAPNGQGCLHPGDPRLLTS
Sequence of MAP kinase-interacting serine/threonine-protein kinase 2 (Homo sapiens) (Q9HBH9 whole entry, looked up): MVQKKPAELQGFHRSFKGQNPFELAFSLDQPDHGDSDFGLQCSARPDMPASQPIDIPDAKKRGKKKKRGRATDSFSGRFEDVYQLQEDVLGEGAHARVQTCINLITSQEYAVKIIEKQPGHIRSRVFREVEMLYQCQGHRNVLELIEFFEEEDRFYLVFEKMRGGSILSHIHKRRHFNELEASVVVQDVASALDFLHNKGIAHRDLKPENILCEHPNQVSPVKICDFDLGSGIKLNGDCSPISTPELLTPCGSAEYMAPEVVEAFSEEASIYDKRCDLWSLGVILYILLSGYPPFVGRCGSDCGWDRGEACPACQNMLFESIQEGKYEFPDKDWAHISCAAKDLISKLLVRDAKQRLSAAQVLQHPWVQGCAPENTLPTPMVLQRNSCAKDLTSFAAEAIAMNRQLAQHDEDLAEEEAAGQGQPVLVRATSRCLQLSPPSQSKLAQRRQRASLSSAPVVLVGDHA
Sequence of Phosphorylase b kinase gamma catalytic chain, skeletal muscle/heart isoform (Homo sapiens) (Q16816 whole entry, looked up, canonical isoform): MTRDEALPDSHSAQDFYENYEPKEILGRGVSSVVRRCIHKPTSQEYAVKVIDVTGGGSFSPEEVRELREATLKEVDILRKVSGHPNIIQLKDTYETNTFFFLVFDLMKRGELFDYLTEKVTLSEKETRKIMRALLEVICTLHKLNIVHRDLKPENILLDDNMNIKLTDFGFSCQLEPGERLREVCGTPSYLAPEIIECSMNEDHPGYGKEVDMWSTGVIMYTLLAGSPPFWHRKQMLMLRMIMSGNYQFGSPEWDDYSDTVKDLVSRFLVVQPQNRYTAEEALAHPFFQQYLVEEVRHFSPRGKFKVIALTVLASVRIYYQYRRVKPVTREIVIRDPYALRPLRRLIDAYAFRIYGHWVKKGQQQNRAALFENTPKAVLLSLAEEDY
Sequence of Serine/threonine-protein kinase MARK2 (Homo sapiens) (Q7KZI7 whole entry): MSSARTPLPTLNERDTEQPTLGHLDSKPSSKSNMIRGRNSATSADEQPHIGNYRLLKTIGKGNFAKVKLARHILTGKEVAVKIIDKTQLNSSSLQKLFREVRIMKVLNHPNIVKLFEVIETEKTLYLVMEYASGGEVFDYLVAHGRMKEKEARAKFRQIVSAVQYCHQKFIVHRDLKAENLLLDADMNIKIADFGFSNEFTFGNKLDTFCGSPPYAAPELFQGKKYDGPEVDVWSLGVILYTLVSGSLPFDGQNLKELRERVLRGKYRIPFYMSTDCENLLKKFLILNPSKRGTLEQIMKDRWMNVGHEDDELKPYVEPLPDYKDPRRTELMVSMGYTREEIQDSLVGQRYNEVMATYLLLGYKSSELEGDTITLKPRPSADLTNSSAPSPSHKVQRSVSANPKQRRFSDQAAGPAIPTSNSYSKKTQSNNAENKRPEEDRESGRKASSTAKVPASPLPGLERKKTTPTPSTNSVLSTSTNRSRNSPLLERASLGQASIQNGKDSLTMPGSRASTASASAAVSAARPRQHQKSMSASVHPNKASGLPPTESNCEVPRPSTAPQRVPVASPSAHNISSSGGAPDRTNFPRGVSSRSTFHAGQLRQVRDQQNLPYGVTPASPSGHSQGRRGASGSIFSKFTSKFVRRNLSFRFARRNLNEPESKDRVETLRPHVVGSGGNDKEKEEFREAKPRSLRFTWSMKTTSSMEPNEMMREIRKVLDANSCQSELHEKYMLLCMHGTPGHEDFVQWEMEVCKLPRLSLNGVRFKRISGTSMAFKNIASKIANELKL
Sequence of Maternal embryonic leucine zipper kinase (Homo sapiens) (Q14680 whole entry, looked up): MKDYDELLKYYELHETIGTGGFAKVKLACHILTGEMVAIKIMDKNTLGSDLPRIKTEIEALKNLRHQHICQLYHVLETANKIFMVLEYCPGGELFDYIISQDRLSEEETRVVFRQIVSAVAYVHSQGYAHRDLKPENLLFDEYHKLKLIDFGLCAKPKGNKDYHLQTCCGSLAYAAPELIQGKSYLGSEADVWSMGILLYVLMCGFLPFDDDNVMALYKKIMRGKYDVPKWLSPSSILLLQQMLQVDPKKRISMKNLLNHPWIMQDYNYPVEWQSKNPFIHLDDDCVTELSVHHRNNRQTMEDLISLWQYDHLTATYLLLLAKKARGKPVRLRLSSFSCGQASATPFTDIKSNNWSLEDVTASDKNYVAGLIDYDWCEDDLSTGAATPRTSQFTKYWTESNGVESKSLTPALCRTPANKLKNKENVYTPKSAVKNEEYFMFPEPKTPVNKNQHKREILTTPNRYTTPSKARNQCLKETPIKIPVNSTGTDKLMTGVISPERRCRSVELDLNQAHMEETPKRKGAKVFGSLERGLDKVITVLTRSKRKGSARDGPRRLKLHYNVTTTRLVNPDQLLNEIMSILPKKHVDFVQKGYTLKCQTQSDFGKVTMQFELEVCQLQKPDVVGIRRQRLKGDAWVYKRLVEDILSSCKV

As a reminder, the inhibition is the change of the read-out against control, counted positive when it falls. As to `CN1CCC(n2cnc(-c3ccc(F)cc3)c2-c2ccnc(NCCO)n2)CC1`, the inhibition in test [1] stood at 6.04%; in test [2], 0.86%; in [3], 2.05%; in test [4] it was 2.15%; in test [5] it was 5.49%; in test [6], 4.71%. Besides, the inhibition was 15.9% in [7]; 2.63% in test [8]; 8.42% in test [9]; -0.26% in test [10]; -0.08% in test [11]; 0.82% in test [12]. The inhibition in test [13] turned out to be 0.93%; in test [14] it was 2.34%; in test [15] it was 5.88%; in [16] it was 4.56%; in [17] it was 7.31%; in test [18], 0.34%. The inhibition came out at 1.55% in test [19] and 0.95% in test [20].

For `CCS(=O)(=O)c1ccc(OC)c(Nc2ncc(-c3cccc(F)c3)o2)c1`, the inhibition in test [1] turned out to be 2.56%; in test [2], 2.11%; in test [3], 2.65%; in [4], 7%; in test [5] it was 15.4%; in test [6], 3.79%. The inhibition in test [7] is 19.5%; in [8], 1.15%; in [9], 12.2%; in test [10], 2.49%; in test [11], 2.64%; in test [12], -0.05%. Besides, the inhibition in test [13] was -0.06%; in test [14] it was 6.05%; in test [15], 24.7%; in test [16] it was 6.86%; in test [17], 8.13%; in test [18], 1.98%. The figures for the inhibition in [19] and in [20] were 4.66% and -0.96%, respectively.

Take `Nc1nccc(-c2c(-c3ccc(F)cc3)ncn2C2CCNCC2)n1`: the inhibition in test [1] was 0.65% and -2.22%; in test [2], -0.05% and 0.87%; in [3], 0.67% and 0.98%; in test [4], -3.33% and -1.76%; in test [5], 4.7% and 0.94%; in test [6], -0.09% and 1.2%. Further, the inhibition in [7] was 12.4% and 3.16%; in test [8], 0.4% and 0.49%; in test [9], 4.75% and 1.44%; in test [10], 0.15% and 0.08%; in test [11] it was 1.75% and 0.35%; in test [12], -0.64% and -0.39%. For the same compound, the inhibition is -0.63% and -0.93% in [13]; -0.27% and 1.11% in test [14]; 2.04% and 1.58% in test [15]; -6.47% and 0.35% in [16]; -6.27% and -1.71% in test [17]; 0.29% and -0.7% in test [18]. Also, the inhibition in test [19] is 7.06% and -0.6%; in test [20], -0.19% and 0.2%.

For the compound `COc1c(C(N)=O)cc(-c2ccc(Cl)cc2)cc1-c1ccc(S(N)(=O)=O)cc1`, the inhibition in test [1] turned out to be 2.07%; in test [2], 0.45%; in test [3] it was 1.37%; in test [4], 6.28%; in test [5], 14.6%; in test [6], 3.66%. Moreover, the inhibition is 11.2% in test [7]; 2.02% in [8]; 5.44% in test [9]; 1.8% in [10]; 1.57% in [11]; -2.39% in test [12]. For the same compound, the inhibition is -1.49% in test [13]; 0.45% in test [14]; 3.12% in [15]; 3.72% in test [16]; 5.17% in test [17]; 1.83% in test [18]. For the same compound, the inhibition in test [19] is 2.23%; in [20], -0.64%.

For `Cc1cc(O)cc(C)c1/C=C/c1cncc(C(N)=O)c1`, the inhibition in test [1] amounted to 3.59%; in test [2] it was 0.98%; in [3], 1.6%; in [4], 3.07%; in [5], 3.76%; in test [6], 9.34%. In addition, the inhibition in test [7] was found to be 44.9%; in [8], 4.98%; in test [9], 37.8%; in test [10], 0.97%; in test [11], 1.96%; in test [12], 0.45%. Further, the inhibition is -0.18% in test [13]; 3.36% in test [14]; 2.58% in test [15]; 2.43% in test [16]; 0.42% in test [17]; 0.11% in [18]. The values for the inhibition in test [19] and in [20] were 0.65% and 0.8%, respectively.

With `N#Cc1cccc(Nc2ncc(-c3ccccc3)o2)c1`, the inhibition in test [1] was 7.34%; in test [2], -0.09%; in test [3], 1.81%; in [4] it was -0.12%; in [5] it was 2.2%; in test [6], 2.67%. Also, the inhibition in [7] was 10.1%; in test [8] it was 2.19%; in test [9] it was 8.7%; in test [10] it was -0.17%; in [11], -0.47%; in [12] it was 0.37%. In addition, the inhibition in test [13] came to 2.05%; in [14], 2.95%; in test [15], 12.9%; in test [16] it was 1.85%; in test [17] it was 6.04%; in test [18] it was 0.15%. The inhibition in test [19] is 0.29%; in [20], 0.1%.

`N#Cc1ccc2c(-c3ccnc(NC4CC4)n3)c(-c3ccc(F)cc3)nn2c1`: the inhibition in [1] was 0.43%; in test [2] it was 0.81%; in test [3], 0.11%; in test [4], -0.07%; in [5], -2.83%; in [6], 1.98%. Moreover, the inhibition is 0.7% in [7]; -0.74% in [8]; 1.03% in [9]; -0.15% in test [10]; 0.62% in test [11]; 1.11% in test [12]. The inhibition in [13] was 0.62%; in test [14], 0.42%; in [15], 2.62%; in test [16] it was 1.29%; in [17], 0.44%; in [18], -0.01%. The inhibition was -1.52% in [19] and -0.15% in test [20].
